Experimental findings from PubChem BioAssay (NCATS) are described below.

Molecules are shown by their SMILES. Where “and” joins values, the source holds several entries; their conditions need not be identical. Equal values may be shown once. A number with no mark means an inactive call. Inconclusive results are not listed. Calls of active or inactive are those of the source. Unless noted, calls follow the shape of the dose curve; as a rule, active = well fitted curve in the direction sought with a large enough effect; inconclusive = small, poorly fitted or top-dose-only effect, or another doubt; inactive = no such curve, though single readings can be large; an effect the other way counts as inactive or inconclusive.

Assay [1] is described as follows: Cell Viability - Jurkat (AID 426;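 active = dose-dependent loss of cell ATP signal giving a full or clear fitted curve, ranked by lower potency value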; also: potency is read from the fitted curve at half-maximal effect). The conditions noted are these: qHTS. In short, it runs like this: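 Cytotoxicity was scored as loss of cellular ATP, measured by luciferase-based luminescence, in Jurkat clone E6-1 cells after 40 h compound treatment; tamoxifen and doxorubicin served as positive controls.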
(In general: qHTS replaces the single test concentration by a dilution series.)

The nature of assay [2]: Cell Viability - Hek293 (AID 427;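 active = compounds whose dose-response curve shows a full or clear partial loss of cell viability, called from curve shape rather than a numeric limit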;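 also: potency is read from the fitted curve at half-maximal effect; cells exposed to compound for 40 hours at 37 °C before reading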). To be noted: qHTS. The essentials: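 HEK293 cells in complete medium were exposed to compound for 40 hr at 37 °C, then cellular ATP was read by CellTiter-Glo luminescence. Data were normalized to DMSO (basal) and 100 uM tamoxifen (100% inhibition), and AC50 came from Hill fits.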
A short description of assay [3]: Cell Viability - HepG2 (AID 433; calls by dose curve; also: potency is read from the fitted curve at half-maximal effect). The conditions noted are these: qHTS. The essentials: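 HepG2 hepatocellular carcinoma cells (1500/well) were treated with compounds for 40 h at 37 °C in complete medium; intracellular ATP was read by CellTiter-Glo luminescence. Data were normalized to DMSO and 100 uM tamoxifen, and AC50 came from Hill fits.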
Assay [4] in a line: Cell Viability - SK-N-SH (AID 435; calls by dose curve;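 also: potency is read from the fitted curve at half-maximal effect; compound exposure lasted 40 h at 37 °C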). To be noted: SK-N-SH neuroblastoma cell viability qHTS. The essentials: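 SK-N-SH human neuroblastoma cells (1500/well) were exposed to compounds in complete medium for 40 h at 37 °C, and intracellular ATP was then measured by CellTiter-Glo luminescence. AC50 was taken from Hill fits, normalized to DMSO and 100 uM tamoxifen.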
For assay [5], the target named is Mitogen-activated protein kinase 10 (Mus musculus) (UniProt Q61831). The assay can be described thus: JNK3 AlphaScreen Assay (AID 530; active = well fitted curve in either direction with a large enough effect, not every such curve was filed as active;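 also: kinase came from lysate of stimulated human HepG2 cells; signal reports phosphorylation of biotinylated GST-cJun 1-79 at Ser73 with 10 µM ATP; % is scaled to controls: 0 for no effect and ±100 for the full control effect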). To be noted: JNK3 lysate, c-Jun phosphorylation; series mostly up to 57.1 µM. In short, it runs like this: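 Kinase buffer: 20 mM Tris-HCl pH 7.6, 10 mM MgCl2, 1 mM DTT, 0.1 mM Na3VO4, 0.01% Tween-20; ATP 10 uM. Substrate biotin-GST-cJun(1-79), enzyme from activated HepG2 lysates. Detection by Ser73 phospho-antibody AlphaScreen.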

The nature of assay [6]: Cell Viability - NIH 3T3 (AID 541). Also: nearly all actives have a fitted effect of over 25% in size. Also: potency is read from the fitted curve at half-maximal effect.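 As to activity change, negative = cytotoxicity: plate controls were DMSO alone for no effect and tamoxifen positive control for full effect.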 The conditions noted are these: NIH 3T3 cell viability, qHTS; activity change, negative = cytotoxicity: at 92.2 µM (top of the series). In short, it runs like this:
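In this cytotoxicity screen, acute toxicity is scored as an ATP drop measured by CellTiter-Glo in NIH 3T3 fibroblasts following a 40 hr, 37 °C incubation with compound.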

Assay [7] can be described thus: Cell Viability - H-4-II-E (AID 543). Also: nearly all actives have a fitted effect of over 35% in size. Also: potency is read from the fitted curve at half-maximal effect. The conditions noted are these: H-4-II-E rat hepatoma viability; series mostly up to 92.2 µM. The essentials:
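AC50 from Hill-modelled qHTS concentration-response curves. H-4-II-E rat hepatoma cells in complete medium, 40 hr exposure at 37 °C, viability by CellTiter-Glo ATP luminescence.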

The nature of assay [8]: Cell Viability - Mesenchymal (AID 546).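 Also: cells exposed to compound for 40 hours before reading.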 Also: potency is read from the fitted curve at half-maximal effect. To be noted: mesenchymal cells viability, qHTS; activity change, negative = cytotoxicity: at 91.7 µM (top of the series). The essentials: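 CellTiter-Glo luminescence (intracellular ATP, 20 min room temperature) after 40 hr compound exposure at 37 °C of 1000 glomerulus-derived human kidney mesenchymal cells/well; AC50 values obtained by fitting qHTS concentration-response data to the Hill equation.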

Assay [9] is described as follows: Cellular Toxicity (caspase-3) HepG2 (AID 654).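 Also: cells exposed to compound for 16 hours before reading; 0% = DMSO alone and 100% = caspase signal from 100 µM tamoxifen.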 The conditions noted are these: HepG2 caspase-3 activation, luminescence, 0% = DMSO only, 100% = tamoxifen; series mostly up to 92.2 µM. In short, it runs like this: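 Concentration-response AC50 values reflect caspase-3/7 induction in HepG2 cells after 16 hours of compound exposure, quantified by luminescence from liberated aminoluciferin and referenced to 100 uM tamoxifen as full stimulation.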

The nature of assay [10]: Cellular Toxicity (caspase-3) HUV-EC-C (AID 656). To be noted: HUV-EC-C cells, caspase-3 activation (apoptosis), vehicle = 0, 100 µM tamoxifen = 100%; series mostly up to 92.2 µM. In short, it runs like this:
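HUV-EC-C endothelial cells, 1000/well, were pre-incubated 5 hr at 37°C, then exposed to compounds for 16 hr at 37°C. Caspase-Glo 3/7 luminescence was read after 20 min at room temperature. AC50 came from Hill fits, normalized to DMSO and 100 uM tamoxifen.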

Assay [11] is described as follows: Cellular Toxicity (caspase-3) BJ (AID 658). The conditions noted are these: BJ fibroblasts, luminescence, normalized: DMSO 0%, staurosporine 100%; series mostly up to 91.7 µM. The essentials: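 Caspase-Glo 3/7 luminescence, read 1 hr after reagent at room temperature, in normal BJ fibroblasts exposed 16 hours at 37 °C. AC50 values from Hill-equation concentration-response, scaled between DMSO basal and 10 uM staurosporine as 100%.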

Assay [12] is described as follows: Cellular Toxicity (caspase-3) MRC-5 (AID 659). To be noted: MRC-5 cells, luminescence, normalized: DMSO 0%, 10 µM staurosporine 100%; series mostly up to 91.7 µM. The essentials: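 Luminescent Caspase-Glo 3/7 read-out (1 h, room temperature) after a 16 h, 37 °C compound exposure of MRC-5 lung fibroblasts at 1500 cells/well. Concentration-response AC50 from Hill equation; 0% DMSO, 100% 10 uM staurosporine.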

A short description of assay [13]: Cellular Toxicity (caspase-3) Mesangial (AID 660).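 Also: combined caspase 3 and 7 activity read by Caspase-Glo luminescence; cells exposed to compound for 16 h before the caspase read.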 The conditions noted are these: mesangial cells, normalized: DMSO 0%, 100 µM tamoxifen 100%; series mostly up to 91.7 µM. In short, it runs like this:
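AC50 values come from Hill-equation fits of caspase 3/7 activation, measured as Caspase-Glo luminescence in human glomerular mesangial cells exposed to compound for 16 h at 37 °C; 100% set by 100 uM tamoxifen.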

Assay [14] in a line: Cellular Toxicity (caspase-3) NIH 3T3 (AID 666). To be noted: NIH 3T3 caspase-3 activation, apoptosis/toxicity, 0% DMSO, 100% is 100 µM tamoxifen; series mostly up to 92.2 µM. The essentials:
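Activity: caspase-3/7 induction, NIH 3T3 cells, 16 hr treatment at 37°C, luminescent Caspase-Glo detection; AC50 via Hill equation.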

Assay [15] can be described thus: Cellular Toxicity (caspase-3) Renal Proximal Tubule (AID 667).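 Also: cells exposed to compound for 16 hours at 37 °C before detection.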 The conditions noted are these: renal proximal tubule cells, primary cells freshly taken from rat, solvent-only wells 0%, staurosporine 100%; series mostly up to 91.7 µM. The essentials: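 Primary rat proximal tubule cells, 1000/well, 5 h plating at 37 °C, then compound 16 h at 37 °C. Caspase-Glo 3/7 reagent, 1 h RT, luminescence. Normalized to DMSO (basal) and 10 uM staurosporine (100%); Hill-fit AC50.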

Assay [16] can be described thus: MultiTox-Fluor Cytotoxicity Assay - LYMP1-003 - Live Cells (AID 962). Also: potency is read from the fitted curve at half-maximal effect. The conditions noted are these: LYMP1-003 lymphoblastoid cells, MultiTox-Fluor live-cell protease fluorescence; series mostly up to 92.2 µM. In short, it runs like this: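 Human lymphoblastoid line LYMP1-003 in complete culture medium, treated 16 hr with titrated compounds. Viable cells quantified via cell-permeant GF-AFC substrate fluorescence; AC50 derived by Hill fitting.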

Assay [17] in a line: Cell Viability - LYMP1-003 - Assay at 40 hr (AID 964). Also: nearly all actives have a fitted effect of over 60% in size. Also: potency is read from the fitted curve at half-maximal effect. To be noted: LYMP1-003 lymphoblastoid viability; series mostly up to 92.2 µM. In short, it runs like this:
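Acute toxicity is scored as a concentration-dependent loss of intracellular ATP in LYMP1-003 cells (2500/well, complete medium) after 40 hr at 37 C, measured by CellTiter-Glo luminescence; AC50 values derive from standard Hill modelling.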

A short description of assay [18]: Cell Viability - LYMP2-011 (AID 969).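 Also: cells exposed to compound for 24 hours; nearly all actives have a fitted effect of over 60% in size.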 Also: potency is read from the fitted curve at half-maximal effect. To be noted: LYMP2-011 lymphoblastoid cells viability; series mostly up to 92.2 µM. In short, it runs like this: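 Cells seeded at 2500 per well rest 5 hr before compound addition, then incubate 24 hr at 37 C. CellTiter-Glo reagent is added for 30 min at room temperature before luminescence detection.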
Assay [19] is described as follows: qHTS Assay for Identification of Small Molecule Inducers of Hypoxia Response (AID 2120; active = well fitted curve in the direction sought with a large enough effect in the signal ratio, with a control signal flat, not every such curve was filed as active; the % refers to the signal ratio; also: 0% is about no effect). To be noted: hypoxia response reporter cells, beta-lactamase ratio readout; series mostly up to 104 µM. In short, it runs like this: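 HRE-bla ME-180, 2500 cells/well, 0.5% dialyzed FBS medium; cpd titration, 17 h 37 degrees C; CCF4 2.5 h RT; Ex 405, Em 460/530 ratio -> %Activity, AC50.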

Assay [20] concerns the target Peroxisome proliferator-activated receptor alpha (Homo sapiens) (UniProt Q07869). The experiment in a line: qHTS assay for small molecule agonists of the peroxisome proliferator-activated receptor alpha (PPARalpha) signaling pathway (AID 651778). Also: % of control where 0% means no effect. The conditions noted are these: PathHunter PPARalpha complementation, chemiluminescence, 6 h; max response: active compounds read high. In short, it runs like this: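 Chemiluminescence from complemented enzyme reported PPARalpha activation in cells after 6 hr of compound treatment at 37 C. The detection reagent was incubated for 60 min at room temperature, and compounds were scored as agonists.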

Peroxisome proliferator-activated receptor alpha (Homo sapiens), sequence (Q07869 whole entry, looked up): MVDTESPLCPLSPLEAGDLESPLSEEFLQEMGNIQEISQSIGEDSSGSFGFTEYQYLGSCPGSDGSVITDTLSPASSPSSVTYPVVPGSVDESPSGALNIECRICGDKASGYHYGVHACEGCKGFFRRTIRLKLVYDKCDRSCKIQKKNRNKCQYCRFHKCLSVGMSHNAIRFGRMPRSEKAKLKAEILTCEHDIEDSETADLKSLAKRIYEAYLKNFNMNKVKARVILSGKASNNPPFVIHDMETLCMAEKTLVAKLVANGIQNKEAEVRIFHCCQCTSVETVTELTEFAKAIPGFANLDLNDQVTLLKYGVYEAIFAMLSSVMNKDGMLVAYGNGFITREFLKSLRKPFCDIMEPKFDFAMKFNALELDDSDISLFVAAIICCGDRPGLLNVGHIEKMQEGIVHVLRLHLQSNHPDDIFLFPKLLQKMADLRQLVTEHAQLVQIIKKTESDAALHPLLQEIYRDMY

As for `CC1(C)CC(N=C=O)CC(C)(CN=C=O)C1` (stereo not drawn), the Potency in assay [1], in [2], in [3] and in [4] was greater than 92 µM in each case. For the same compound, the Potency entry in [5], in [6], in assay [7], in [16], in [17] and in assay [18] was “inactive” throughout. Moreover, the activity change, negative = cytotoxicity in [8] is 8.39%. Besides, the call in assay [9], in [10], in assay [11], in assay [12], in assay [13] and in assay [14] was inactive. Moreover, the outcome in assay [15] and in assay [19] was inactive. The max response in assay [20] was -1.83% and -0.793%.

Turning to `CCCCOCCO`, the Potency in [1], in assay [2], in assay [3] and in [4] was greater than 92 µM throughout. Further, the Potency result in assay [6], in [7], in assay [16], in [17] and in [18] was “inactive” throughout. For the same compound, in assay [8], the activity change, negative = cytotoxicity was 1.27% and 8.74%. In addition, the call in [9], in assay [10], in assay [11], in assay [12], in assay [13] and in [14] was inactive. Besides, the compound was called inactive in assay [15] and in [19]. In addition, the max response in assay [20] is -6.41% and -1.42% and -1.76%.

Regarding `COc1cccc(-c2nc(N(C)C)c3ccccc3n2)c1`, in [5], the Potency entry is “inactive”.

Regarding `C=CC(=O)OCCOCCOCCOCCOC(=O)C=C`, the Potency in [1] is 6.78 µM (active) and 12.4 µM (active); in assay [2] it was 24.8 µM (active) and 28.8 µM (active); in assay [3], greater than 92 µM; in [4], 10.9 µM (active) and 23.1 µM (active); in assay [6] it was 2.51 µM (active) and 3.98 µM (active); in assay [7], 20 µM (active). Further, the Potency in [16] was 25.1 µM (active) and 31.6 µM (active); in assay [17], 12.6 µM (active) and 31.6 µM (active); in assay [18], 20 µM (active) and 25.1 µM (active). Further, the Potency result in assay [5] was “inactive”. Further, in assay [8], the activity change, negative = cytotoxicity was -89.5% (active) and -83.9% (active). Moreover, the compound was called inactive in assay [9], in assay [10], in assay [11], in assay [12], in [13] and in assay [14]. For the same compound, the compound was classed as inactive in assay [15] and in [19]. In addition, the max response in assay [20] was -0.0133% and -3.95%.

As for `NC1=NC(S)C2N=CN=C2N1` (stereo not drawn), the Potency is 0.0486 µM (active) in assay [1]; 1.39 µM (active) in assay [2]; 1.89 µM (active) in [3]; 0.182 µM (active) in [4]; 158 nM (active) in assay [6]; 0.398 µM (active) in [7]. Further, the Potency in assay [8] was 0.251 µM (active); in assay [17] it was 1.58 µM (active); in assay [18], 20 µM (active). Further, the Potency entry in assay [5] and in assay [16] was “inactive” in each case. Besides, the compound was called inactive in assay [9], in assay [10], in assay [11], in assay [12], in assay [13] and in [14]. In addition, the compound was called inactive in assay [15] and in [19]. Also, in assay [20], the max response was -3.14%.

Consider `Cc1ccccc1-c1ccc2ncnc(NCCN3CCOCC3)c2c1`, for which the Potency entry in assay [5] was “inactive”.

Take `COc1cccc(Cn2c(=O)cnc3cnc(N(C)C)nc32)c1`: the Potency result in assay [5] was “inactive”.

As to `CN1CCN(c2nc(-c3cccnc3)nc3ccccc23)CC1`, the Potency entry in assay [5] is “inactive”.

On to `ClCCCl`, for which the Potency in assay [1], in [2], in assay [3] and in assay [4] was greater than 92 µM each time. For the same compound, the Potency entry in [5], in [6], in [7], in [16], in assay [17] and in [18] was “inactive” each time. The activity change, negative = cytotoxicity in [8] was 8.24%. Also, the call in [9], in assay [10], in [11], in [12], in assay [13] and in [14] was inactive. Moreover, the call in assay [15] and in [19] was inactive. In addition, the max response in assay [20] is 1.65% and -1.11%.
